We go through 40 compounds from the supplement of paper PMC8975748.

Where a name gives a salt, the structure may show the parent alone.

This assay deals with Saccharomyces cerevisiae BY4741 SeMeCo community. Description: z-score of subpopulation abundance vs DMSO median, subpopulation auxotrophic for M; higher = larger share of this subpopulation than in DMSO controls. The conditions noted are these: 10 µM; 24 h; SM minimal medium; subpopulation (auxotrophy): M. How it is done:
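Fluorescent four-plasmid SeMeCo (self-establishing metabolically cooperating S. cerevisiae BY4741 community; plasmids pH-mRuby2, pL-mWasabi, pU-eCFP, pM-TagRFP657) was grown 24 h in minimal SM medium with each Selleck FDA-approved drug at 10 µM in 384-well plates. Cells were fixed and imaged by high-content confocal microscopy. For each auxotrophic subpopulation (and the prototroph), a z-score gives the deviation from the DMSO vehicle-control population median.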
As to `COC(=O)C1=C(C#N)NC(C)=C(C(=O)OC(C)C)C1c1cccc([N+](=O)[O-])c1` (stereo not given) [Nilvadipine], the “z-score of subpopulation abundance” value came out at 1.61. As for `OC(CCCN1CCCCC1)(c1ccccc1)c1ccccc1` [Diphenidol HCl], the “z-score of subpopulation abundance” value was 0.98. Under `Nc1nc(N)c2nc(-c3ccccc3)c(N)nc2n1` [Triamterene] stands 4.86; under `Cc1c(C)c2c(c(C)c1O)CCC(C)(CCCC(C)CCCC(C)CCCC(C)C)O2` (stereo not given) [Vitamin E], -0.6; under `CN1CC(=O)N2[C@H](c3ccc4c(c3)OCO4)c3[nH]c4ccccc4c3C[C@@H]2C1=O` [Tadalafil], 0.2.

On to `CCN(CC)C(=O)[C@@]1(c2ccccc2)C[C@H]1CN` [Levomilnacipran Hydrochloride], for which the “z-score of subpopulation abundance” value is -0.27. For the compound `C[C@@H](O)[C@H]1C(=O)N2C(C(=O)O)=C(S[C@@H]3CN[C@H](C(=O)N(C)C)C3)[C@H](C)[C@H]12` [Meropenem], the “z-score of subpopulation abundance” value was -0.33. In the case of `CC(C(=O)O)c1ccc2c(c1)Cc1cccnc1O2` (stereo not given) [Pranoprofen] it was -0.49; in that of `Nc1ccc(S(=O)(=O)Nc2ccccn2)cc1` [Sulfapyridine], 0.24; in that of `CCCc1nc(C)c2c(=O)nc(-c3cc(S(=O)(=O)N4CCN(CC)CC4)ccc3OCC)[nH]n12` [Vardenafil HCl Trihydrate], 0.64. In the case of `O=C(CCCN1CCN(c2ccccn2)CC1)c1ccc(F)cc1` [Azaperone], the “z-score of subpopulation abundance” value amounted to 0. In the case of `CC1(C)S[C@@H]2[C@H](NC(=O)[C@H](N)c3ccccc3)C(=O)N2[C@H]1C(=O)O` [Ampicillin Trihydrate] it was -0.37. In the case of `CCN(CC)CC#CCOC(=O)C(O)(c1ccccc1)C1CCCCC1` (stereo not given) [Oxybutynin chloride], the “z-score of subpopulation abundance” value is -0.21.

As to `C[N+](C)(C)CCO.[Cl-]` [Choline Chloride], the “z-score of subpopulation abundance” value is -1.56. In the case of `CCCCCCCCCC(=O)N[C@@H](Cc1c[nH]c2ccccc12)C(=O)N[C@H](CC(N)=O)C(=O)N[C@@H](CC(=O)O)C(=O)N[C@@H]1C(=O)NCC(=O)N[C@@H](CCCN)C(=O)N[C@@H](CC(=O)O)C(=O)N[C@H](C)C(=O)N[C@@H](CC(=O)O)C(=O)NCC(=O)N[C@H](CO)C(=O)N[C@@H]([C@H](C)CC(=O)O)C(=O)N[C@@H](CC(=O)c2ccccc2N)C(=O)O[C@@H]1C` [Daptomycin], the “z-score of subpopulation abundance” value was determined as 0.17. In the case of `CC1=C(C(=O)O)N2C(=O)[C@@H](NC(=O)[C@H](N)C3=CCC=CC3)[C@H]2SC1` [Cephradine monohydrate] it was -0.02; in that of `CN1CCc2cc3c(cc2C(=O)Cc2ccc4c(c2C1)OCO4)OCO3` [Protopine], -0.25. With `Cc1ccnc(NS(=O)(=O)c2ccc(N)cc2)n1` [Sulfamerazine], the “z-score of subpopulation abundance” value was found to be 1.32.

Consider `COc1cccc(CCc2ccccc2OCC(CN(C)C)OC(=O)CCC(=O)O)c1` (stereo not given) [Sarpogrelate hydrochloride], for which the “z-score of subpopulation abundance” value is -0.54. Under `COc1cc(/C=C/C(=O)N2CCN(CC(=O)N3CCCC3)CC2)cc(OC)c1OC` [Cinepazide maleate] stands 0; under `CN1CCN(CC(=O)N2c3ccccc3C(=O)Nc3cccnc32)CC1` [Pirenzepine dihydrochloride], -0.96; under `CC[C@@H]1C(=O)OC[C@@H]1Cc1cncn1C` [Pilocarpine HCl], 0.65. Regarding `CCCCN1CCCC[C@H]1C(=O)Nc1c(C)cccc1C` [Levobupivacaine HCl], the “z-score of subpopulation abundance” value was -1.02.

As to `C#C[C@]1(O)CC[C@H]2[C@@H]3CCC4=CC(=O)CC[C@@H]4[C@H]3C(=C)C[C@@]21CC` [Etonogestrel], the “z-score of subpopulation abundance” value was -1.48. Consider `CN(C)CCCN1c2ccccc2Sc2ccc(Cl)cc21` [Chlorpromazine HCl], for which the “z-score of subpopulation abundance” value was found to be 0.41. As for `COc1ccc2c3c1O[C@H]1C[C@@H](O)C=C[C@@]31CCN(C)C2` [Galanthamine], the “z-score of subpopulation abundance” value came out at 1.21. Under `NC(=O)c1cnccn1` [Pyrazinamide] stands 0.41; under `CS(=O)(=O)c1ccc(C2=C(c3ccccc3)C(=O)OC2)cc1` [Rofecoxib], 0.64. In the case of `CCCN1CCCC[C@H]1C(=O)Nc1c(C)cccc1C` [Ropivacaine] it was 0.5; in that of `C[C@H]1c2cccc(O)c2C(O)=C2C(=O)[C@]3(O)C(O)=C(C(N)=O)C(=O)[C@@H](N(C)C)[C@@H]3[C@@H](O)[C@@H]21` [Doxycycline monohydrate], -0.88; in that of `CO[C@@]1(NC(=O)C(C(=O)O)c2ccc(O)cc2)C(=O)N2C(C(=O)O)=C(CSc3nnnn3C)CO[C@@H]21` (stereo not given in full) [Latamoxef sodium], 0.17.

With `C[C@H](NCc1ccc(OCc2cccc(F)c2)cc1)C(N)=O` [Safinamide], the “z-score of subpopulation abundance” value amounted to 0.59. Under `CCCCOc1ccc(CC(=O)NO)cc1` [Bufexamac] stands -0.94. Under `N/C(=N\N=C\c1ccc(Cl)cc1)N/N=C/c1ccc(Cl)cc1` [Robenidine Hydrochoride] stands 9.06.

Turning to `CC[C@H]1OC(=O)[C@H](C)[C@@H](O[C@H]2C[C@@](C)(OC)[C@@H](O)[C@H](C)O2)[C@H](C)[C@@H](O[C@@H]2O[C@H](C)C[C@H](N(C)C)[C@H]2O)[C@](C)(O)C[C@@H](C)C(=O)[C@H](C)[C@@H](O)[C@]1(C)O` [Erythromycin thiocyanate], the “z-score of subpopulation abundance” value was 0.78. Turning to `CN(C)CCCC1(c2ccc(F)cc2)OCc2cc(C#N)ccc21` (stereo not given) [Citalopram HBr], the “z-score of subpopulation abundance” value is -0.6. Under `O=C(Cn1cnnn1)N[C@@H]1C(=O)N2C(C(=O)O)=C(CSc3nncs3)CS[C@H]12` [Ceftezole sodium] stands 0.01; under `CC1(C)[C@H](C(=O)O)N2C(=O)C[C@H]2S1(=O)=O` [Sulbactam sodium], 0.51.

Take `CCCN1C[C@H](C)[C@@H](O)[C@](C)(O)[C@@H](CC)OC(=O)[C@H](C)[C@@H](O[C@H]2C[C@@](C)(OC)[C@@H](O)[C@H](C)O2)[C@H](C)[C@@H](O[C@@H]2O[C@H](C)C[C@H](N(C)C)[C@H]2O)[C@](C)(O)C[C@H]1C` [Gamithromycin]: the “z-score of subpopulation abundance” value is -0.59. For the compound `CC/C(=C(\c1ccccc1)c1ccc(OCCN(C)C)cc1)c1ccccc1` [Tamoxifen Citrate], the “z-score of subpopulation abundance” value was -1.11.
